Screening results: PubChem, National Center for Advancing Translational Sciences (NCATS)
Epigenetic mod: qHTS Assay for Epigenetic Modulators; mouse C127i GFP locus derepression, cytometry, 30 h; Potency, µM (series often up to 46.1 µM), for the others: at the top dose GFP derepression (activation); actives 0.09% (n = 68,000); AID 597, 2007; note: % of control where 0% means no effect
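Read-out is the number of GFP-positive cells, scored as fluorescent objects 20 to 120 um wide, reflecting derepression of a silenced CMV-GFP reporter in murine C127i cells after 30 h compound exposure at 37 C.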
CRE-bla Fsk: Cell signaling CRE-BLA (Fsk stim); CHO CRE-bla reporter (cAMP response element driving beta-lactamase), forskolin EC10, beta-lactamase ratio; Potency, µM (titrated, usually from 38.2 µM), for inactives: at the highest dose activity change, negative = inhibition, most hits filed as activators; actives 2.5% (n = 71,000); AID 662, 2007; active = well fitted activation curve with a large enough effect in the signal ratio, with a control signal flat, not every such curve was filed as active; inconclusive = small, poorly fitted or top-dose-only effect, or effect the other way, or a change in a side signal; the % refers to the signal ratio; note: potency is the fitted concentration of half-maximal effect; % of control where 0% means no effect
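CHO CRE-bla cells, overnight plating in Opti-MEM with 0.5% dialyzed FBS; cpd titration + EC10 NKH 477, 3 h 37 °C; CCF4 2 h RT; ex 405/em 460 vs 530 ratio → %Activity, AC50.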
IkB sig inh: IkB Signaling. AID 445, 2006. ABC-DLBCL IkBa-CBG/CBR dual luciferase ratio, 4 h; response scale: scaled: untreated 0%, proteasome inhibitor 100%. Potency, µM (top dose mostly 57.1 µM), inactives show at the highest dose IkBa stabilization activation. actives 0.04% (n = 110,000); active = well fitted curve in the direction sought with a large enough effect in the signal ratio, not every such curve was filed as active; inconclusive = small, poorly fitted or top-dose-only effect, or a change in a side signal; the % refers to the signal ratio;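 note: potency is the fitted concentration of half-maximal effect; the direction sought is a rising ratio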
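In this assay, an IκBα–CBG68 fusion accumulates when IKK-driven degradation is blocked; native CBR normalizes for cell number. OCI-Ly3 cells were treated 4 h with compound and doxycycline, then green and red light read after Chroma-Glo addition.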
HBB splicing: qHTS Assay for Modulators of Hemoglobin Beta Chain Splicing. HBB splicing reporter cell assay, activation; EGFP reporter with mutant IVS2-654 intron; response scale: normalised to 500 nM splice-correcting PNA. Potency, µM (top dose mostly 46.1 µM), inactives show top-dose activation, usual class: activators. actives 0.06% (n = 65,000); note: potency is the fitted concentration of half-maximal effect; 0% is about no effect
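Compounds were applied for 2 days to HeLa EGFP-654 cells, 500/well in Optimem with 2% FCS. The reporter's EGFP is disrupted by mis-splicing of beta-globin intron IVS2-654. Readout: summed well GFP fluorescence from 488 nm laser scanning; reference was 500 nM antisense […] 654 PNA.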
ERK AVP block: qHTS Assay for Inhibitors of the ERK Signaling Pathway using a Homogeneous Screening Assay. HEK293-V1b, vasopressin-stimulated pERK AlphaScreen. actives 0.99% (n = 72,000). Potency, µM (doses to about 57.5 µM), for inactives: at the top dose activity, negative = inhibition, most hits filed as inhibitors; note: potency is the fitted concentration of half-maximal effect; % is set by controls: 0 for no effect and ±100 for the full control effect; nearly all actives have a fitted effect of over 55% in size
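V1b-HEK293 cells; cpd 30 min 37C; 25 nM vasopressin 5 min; lyse 10 min; AlphaScreen beads 5 hr RT. Normalized to DMSO basal and 25 nM vasopressin; AC50 by Hill fit.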
The depositor's hits bear a star; ? = inconclusive; . = no result given; ! = not confirmed by another sample; [ ] = another dose, or the depositor's remark. The entries come from a sample that favours hits as a whole. Unless noted, calls come from the whole dose curve; as a rule, active = well fitted curve in the direction sought with a large enough effect; inconclusive = small, poorly fitted or top-dose-only effect, or another doubt; inactive = no such curve, though single readings can be large; an effect the other way counts as inactive or inconclusive.

SMILES	Epigenetic mod	CRE-bla Fsk	IkB sig inh	HBB splicing	ERK AVP block
Cc1cc(NC(=O)CSc2nc3c([nH]c4ccccc43)c(=O)n2-c2cccc(C(F)(F)F)c2)no1	-2%	2µM*	3%	-1%	-12%
Oc1ccc(COCc2ccccc2)c2cccnc12	3.2µM*	3%	?	.	-27%
CCCCn1c(=O)[nH]c(=O)c2c1nc(CN1C(=O)c3ccccc3S1(=O)=O)n2CCC	3%	10µM*	0%	-3%	26%
COC(=O)c1ccc(CSc2nc3c(cnn3-c3ccc(C)cc3)c(=O)[nH]2)o1	1%	6.3µM*	-1%	-1%	10%
O=C(N1CCOCC1)N1CCN(c2ccccn2)CC1	0%	10%	-2%	2%	-2%
CCn1c(SCC(=O)Nc2nc3c(s2)CCCC3)nnc1-c1ccccc1	0%	?	4%	.	32µM*
Cc1ccc(CNC(=O)CS(=O)Cc2nc(-c3ccccc3C)oc2C)cc1 (configuration not stated)	.	-9%	1%	-1%	6%
COc1ccccc1-c1cncnc1NCc1ccccc1	3%[9.22 µM]	-10%	-1%[11.4 µM]	0%	-9%
CCCCNC(=O)c1cc2c(=O)n3cccc(C)c3nc2n(Cc2ccccc2)c1=N	6%	2.5µM*	5%	0%[57.5 µM]	3%
c1ccc(-n2c(SCc3ccncc3)nnc2-c2ccco2)cc1	0%	15%	0%	-1%	-27%
COC(=O)c1cnn2c(C)c(Cc3cccc(F)c3)c(C)nc12	-3%	13µM*	4%	0%	?
COc1ccccc1CNc1ncnc2ccc(-c3cccnc3)cc12	-1%[9.22 µM]	?	-1%[11.4 µM]	0%	20µM*
CC(=O)CSc1ncnc2c1oc1ccccc12	0%	4µM*	-3%	-1%[0.369 µM]	-16%
CCc1ccc(NC(=O)c2cc3nc(-c4ccc(C)cc4)cc(C(F)(F)F)n3n2)cc1	.	.	-2%	.	.
CCCc1nc2oc3c(NCCN4CCOCC4)ncnc3c2c2c1CCCC2	2%	0.79µM*	-2%	-1%[0.369 µM]	-13%
COc1cc(=O)n(C)c2c(OC[C@@H](O)C(C)(C)O)cccc12	-1%[20.6 µM]	25µM*!	1%[25.6 µM]	-1%[20.6 µM]	-16%[25.7 µM]
CC(=O)c1ccc(NC(=O)CSc2nc(=O)n(Cc3ccncc3)c3c2CCC3)cc1	.	.	0%	.	.
COC(=O)c1cc(NC(=O)CCc2c(C)nc3c(c(C)nn3C(C)(C)C)c2C)cc(C(=O)OC)c1	.	.	0%	.	.
COc1cccc(-c2nc(NCc3ccc(OC)cc3OC)c3ccccc3n2)c1	-5%[9.22 µM]	19%	1%[11.4 µM]	-1%	-14%
CN(C)c1ncc2nc(CCc3ccccc3)c(=O)n(CCc3ccccc3)c2n1	-3%[9.22 µM]	4µM*	-2%[11.4 µM]	2%	56%
CCCn1c(=O)n(C)c(=O)c2c(SCc3cc(C(C)=O)ccc3OCC)nc(C3CC3)nc21	-2%	2µM*	-1%	0%[1.84 µM]	-29%
COc1ccc(CCNC(=O)c2c(C)oc3nc(C)nc(N4CCOCC4)c23)cc1OC	.	.	-3%	.	.
Cc1cc(Nc2ccc(C(C)C)cc2)n2ncnc2n1	0%	?	3%	-2%	-25%
Cc1cc(C)n(-c2nc3ccccc3c3nc(C)nn23)n1	.	10µM*	1%	-1%	.
COc1ccc2c(=O)c(C(=O)NCCc3ccc(OC)c(OC)c3)c[nH]c2c1	1%	13µM*	0%	0%[57.5 µM]	-16%
SMILES	Epigenetic mod	CRE-bla Fsk	IkB sig inh	HBB splicing	ERK AVP block
COCCn1c(SCc2ccc(C(=O)OC)o2)nc2ccccc2c1=O	1%	13µM*	1%	0%	?
Cn1cnnc1SCC(=O)c1c[nH]c2ccccc12	-1%	-4%	-1%	0%[57.5 µM]	?
CCc1ccc2oc(-c3cccc(NC(=O)c4cccnc4)c3)nc2c1	-2%	-7%	12%	.	25µM*
COc1ccc(CNc2ncncc2-c2ccc3c(c2)OCO3)c(OC)c1	8%[9.22 µM]	3.2µM*	1%[11.4 µM]	1%	?
Oc1ccc(CNCc2ccccc2)c2cccnc12	?	-1%[7.6 µM]	2%[11.4 µM]	2%[9.22 µM]	6%[11.5 µM]
COC(=O)c1ccc(CSc2ncnc3c2oc2ccccc23)o1	0%	2.5µM*	?	0%	12%
O=C(NCCc1cn2ccsc2n1)c1cccs1	.	13µM*	7%	-1%	.
CS(=O)(=O)Nc1cccc(-c2nc(N3CCNCC3)c3ccccc3n2)c1	0%[9.22 µM]	13µM*	-3%[11.4 µM]	1%	3%
Cn1nc(-c2ccc(Cl)cc2)c2cc(C(=O)N3CCOCC3)sc21	.	6.3µM*	-2%	0%	?
Clc1ccc([C@H](Cn2ccnc2)OCc2c(Cl)cccc2Cl)c(Cl)c1	-2%[20.6 µM]	?	1%[25.6 µM]	-2%[20.6 µM]	-6%[25.7 µM]
O=C(CSc1nc(Nc2ccccc2)nc(N2CCOCC2)n1)N1CCCC1	-2%	?	-1%	-1%	-26%
CCOC(=O)c1c(NC(=O)CSc2n[nH]c(-c3ccco3)n2)sc(C)c1C	3%	0.063µM*	?	2%	-30%
COc1cc2nc(N3CC=[N+](C(=O)c4ccco4)CC3)nc(N)c2cc1OC	-1%	21%	-10%	0%	-15%
Cn1c(=O)c(-c2ccc(F)cc2)nc2cnc(Nc3ccccc3)nc21	0%[9.22 µM]	0.63µM*	0%[11.4 µM]	0%	-29%
Cc1cc(C)n(-c2nncc(-c3ccccc3)n2)n1	0%	27%	?	-1%[9.22 µM]	-25%
Cc1cccc(N2CCN(c3cc(C)nc4c(-c5ccc(Cl)cc5)c(C)nn34)CC2C)c1 (configuration not stated)	.	.	-2%	.	.
O=S(=O)(Nc1ccc(-c2nc3cccnc3s2)cc1)c1cccs1	.	3.2µM*	-3%	-1%	.
CN(C)C(=O)c1ccc(-c2nc(N(C)C)c3ccccc3n2)cc1	-2%[9.22 µM]	7.9µM*	1%[11.4 µM]	-2%	-11%
Cc1cc(NCCCN2CCOCC2)n2ncc(-c3ccc(Cl)cc3)c2n1	-2%	1.6µM*	2%	-1%[57.5 µM]	-2%
Cc1nc(CSc2nc3[nH]ncc3c(=O)n2-c2ccccc2)cs1	9%	?	-1%	0%	-7%
COc1ccc2c(c1)c1c(c(=O)n(Cc3ccccc3)c(=O)n1CC(=O)Nc1ccc(C)cc1C)n2C	.	.	2%	.	.
COCCn1c(=O)c(-c2cccc(C#N)c2)nc2cnc(N3CCNCC3)nc21	-11%[9.22 µM]	?	-3%[11.4 µM]	0%	24%
